Measured values taken from the supplement of paper PMC10849652.
Targets with a hit are over-represented here; the source holds about 7,900 in all. About 0.6% of all pairs of compound and target were hits. Unmarked numbers belong to inactive results.

UniProt Q6YHU6, sequence (Q6YHU6 whole entry, looked up): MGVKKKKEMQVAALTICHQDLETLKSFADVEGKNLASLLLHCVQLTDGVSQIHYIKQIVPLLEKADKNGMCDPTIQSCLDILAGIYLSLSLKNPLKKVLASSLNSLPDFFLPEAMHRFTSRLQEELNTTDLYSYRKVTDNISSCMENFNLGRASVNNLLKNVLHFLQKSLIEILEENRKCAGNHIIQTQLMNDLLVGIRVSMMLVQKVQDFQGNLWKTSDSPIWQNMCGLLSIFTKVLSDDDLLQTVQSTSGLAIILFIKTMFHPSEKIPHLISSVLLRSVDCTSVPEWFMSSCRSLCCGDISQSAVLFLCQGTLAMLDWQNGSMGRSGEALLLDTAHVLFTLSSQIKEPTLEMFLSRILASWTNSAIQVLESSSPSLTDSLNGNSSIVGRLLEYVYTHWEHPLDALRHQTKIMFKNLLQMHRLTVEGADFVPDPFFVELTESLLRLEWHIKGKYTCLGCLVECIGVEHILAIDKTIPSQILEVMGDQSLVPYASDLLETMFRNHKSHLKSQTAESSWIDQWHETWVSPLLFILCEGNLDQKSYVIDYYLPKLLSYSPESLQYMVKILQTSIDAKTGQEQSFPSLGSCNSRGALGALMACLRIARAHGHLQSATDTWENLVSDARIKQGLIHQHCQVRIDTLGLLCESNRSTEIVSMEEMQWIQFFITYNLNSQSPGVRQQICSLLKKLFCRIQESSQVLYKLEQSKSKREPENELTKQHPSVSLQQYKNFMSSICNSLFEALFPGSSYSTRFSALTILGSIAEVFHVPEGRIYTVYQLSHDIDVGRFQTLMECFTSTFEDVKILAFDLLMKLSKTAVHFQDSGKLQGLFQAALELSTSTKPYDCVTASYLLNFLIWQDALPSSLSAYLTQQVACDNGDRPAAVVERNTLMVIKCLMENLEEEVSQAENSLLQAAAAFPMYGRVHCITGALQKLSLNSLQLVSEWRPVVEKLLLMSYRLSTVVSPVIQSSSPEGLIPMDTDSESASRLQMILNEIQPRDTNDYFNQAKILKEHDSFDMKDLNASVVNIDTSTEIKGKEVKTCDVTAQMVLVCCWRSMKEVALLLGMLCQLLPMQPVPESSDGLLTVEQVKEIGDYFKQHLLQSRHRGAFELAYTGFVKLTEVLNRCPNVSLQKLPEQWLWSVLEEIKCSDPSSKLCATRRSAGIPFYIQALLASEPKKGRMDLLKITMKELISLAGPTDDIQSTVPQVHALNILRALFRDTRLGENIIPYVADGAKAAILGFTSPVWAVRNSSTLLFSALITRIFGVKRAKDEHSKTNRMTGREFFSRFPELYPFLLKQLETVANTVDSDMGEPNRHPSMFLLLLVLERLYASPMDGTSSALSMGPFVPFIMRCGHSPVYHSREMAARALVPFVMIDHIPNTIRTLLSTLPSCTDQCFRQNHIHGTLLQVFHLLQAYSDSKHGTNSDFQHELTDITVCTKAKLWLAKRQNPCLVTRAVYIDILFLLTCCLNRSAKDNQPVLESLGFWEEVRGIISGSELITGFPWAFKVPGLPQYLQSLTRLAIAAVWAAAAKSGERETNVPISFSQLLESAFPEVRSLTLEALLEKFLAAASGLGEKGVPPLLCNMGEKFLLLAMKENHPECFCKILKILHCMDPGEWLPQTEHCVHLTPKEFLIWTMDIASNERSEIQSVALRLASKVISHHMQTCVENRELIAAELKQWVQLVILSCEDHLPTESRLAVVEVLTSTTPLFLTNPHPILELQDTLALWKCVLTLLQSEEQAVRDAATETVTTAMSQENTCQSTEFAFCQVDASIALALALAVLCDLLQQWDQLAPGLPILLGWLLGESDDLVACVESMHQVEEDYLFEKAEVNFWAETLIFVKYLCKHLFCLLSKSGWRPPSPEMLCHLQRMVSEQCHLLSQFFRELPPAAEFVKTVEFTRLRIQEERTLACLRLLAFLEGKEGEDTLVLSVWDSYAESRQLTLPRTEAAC
UniProt Q9UQ35, sequence (Q9UQ35 whole entry, looked up): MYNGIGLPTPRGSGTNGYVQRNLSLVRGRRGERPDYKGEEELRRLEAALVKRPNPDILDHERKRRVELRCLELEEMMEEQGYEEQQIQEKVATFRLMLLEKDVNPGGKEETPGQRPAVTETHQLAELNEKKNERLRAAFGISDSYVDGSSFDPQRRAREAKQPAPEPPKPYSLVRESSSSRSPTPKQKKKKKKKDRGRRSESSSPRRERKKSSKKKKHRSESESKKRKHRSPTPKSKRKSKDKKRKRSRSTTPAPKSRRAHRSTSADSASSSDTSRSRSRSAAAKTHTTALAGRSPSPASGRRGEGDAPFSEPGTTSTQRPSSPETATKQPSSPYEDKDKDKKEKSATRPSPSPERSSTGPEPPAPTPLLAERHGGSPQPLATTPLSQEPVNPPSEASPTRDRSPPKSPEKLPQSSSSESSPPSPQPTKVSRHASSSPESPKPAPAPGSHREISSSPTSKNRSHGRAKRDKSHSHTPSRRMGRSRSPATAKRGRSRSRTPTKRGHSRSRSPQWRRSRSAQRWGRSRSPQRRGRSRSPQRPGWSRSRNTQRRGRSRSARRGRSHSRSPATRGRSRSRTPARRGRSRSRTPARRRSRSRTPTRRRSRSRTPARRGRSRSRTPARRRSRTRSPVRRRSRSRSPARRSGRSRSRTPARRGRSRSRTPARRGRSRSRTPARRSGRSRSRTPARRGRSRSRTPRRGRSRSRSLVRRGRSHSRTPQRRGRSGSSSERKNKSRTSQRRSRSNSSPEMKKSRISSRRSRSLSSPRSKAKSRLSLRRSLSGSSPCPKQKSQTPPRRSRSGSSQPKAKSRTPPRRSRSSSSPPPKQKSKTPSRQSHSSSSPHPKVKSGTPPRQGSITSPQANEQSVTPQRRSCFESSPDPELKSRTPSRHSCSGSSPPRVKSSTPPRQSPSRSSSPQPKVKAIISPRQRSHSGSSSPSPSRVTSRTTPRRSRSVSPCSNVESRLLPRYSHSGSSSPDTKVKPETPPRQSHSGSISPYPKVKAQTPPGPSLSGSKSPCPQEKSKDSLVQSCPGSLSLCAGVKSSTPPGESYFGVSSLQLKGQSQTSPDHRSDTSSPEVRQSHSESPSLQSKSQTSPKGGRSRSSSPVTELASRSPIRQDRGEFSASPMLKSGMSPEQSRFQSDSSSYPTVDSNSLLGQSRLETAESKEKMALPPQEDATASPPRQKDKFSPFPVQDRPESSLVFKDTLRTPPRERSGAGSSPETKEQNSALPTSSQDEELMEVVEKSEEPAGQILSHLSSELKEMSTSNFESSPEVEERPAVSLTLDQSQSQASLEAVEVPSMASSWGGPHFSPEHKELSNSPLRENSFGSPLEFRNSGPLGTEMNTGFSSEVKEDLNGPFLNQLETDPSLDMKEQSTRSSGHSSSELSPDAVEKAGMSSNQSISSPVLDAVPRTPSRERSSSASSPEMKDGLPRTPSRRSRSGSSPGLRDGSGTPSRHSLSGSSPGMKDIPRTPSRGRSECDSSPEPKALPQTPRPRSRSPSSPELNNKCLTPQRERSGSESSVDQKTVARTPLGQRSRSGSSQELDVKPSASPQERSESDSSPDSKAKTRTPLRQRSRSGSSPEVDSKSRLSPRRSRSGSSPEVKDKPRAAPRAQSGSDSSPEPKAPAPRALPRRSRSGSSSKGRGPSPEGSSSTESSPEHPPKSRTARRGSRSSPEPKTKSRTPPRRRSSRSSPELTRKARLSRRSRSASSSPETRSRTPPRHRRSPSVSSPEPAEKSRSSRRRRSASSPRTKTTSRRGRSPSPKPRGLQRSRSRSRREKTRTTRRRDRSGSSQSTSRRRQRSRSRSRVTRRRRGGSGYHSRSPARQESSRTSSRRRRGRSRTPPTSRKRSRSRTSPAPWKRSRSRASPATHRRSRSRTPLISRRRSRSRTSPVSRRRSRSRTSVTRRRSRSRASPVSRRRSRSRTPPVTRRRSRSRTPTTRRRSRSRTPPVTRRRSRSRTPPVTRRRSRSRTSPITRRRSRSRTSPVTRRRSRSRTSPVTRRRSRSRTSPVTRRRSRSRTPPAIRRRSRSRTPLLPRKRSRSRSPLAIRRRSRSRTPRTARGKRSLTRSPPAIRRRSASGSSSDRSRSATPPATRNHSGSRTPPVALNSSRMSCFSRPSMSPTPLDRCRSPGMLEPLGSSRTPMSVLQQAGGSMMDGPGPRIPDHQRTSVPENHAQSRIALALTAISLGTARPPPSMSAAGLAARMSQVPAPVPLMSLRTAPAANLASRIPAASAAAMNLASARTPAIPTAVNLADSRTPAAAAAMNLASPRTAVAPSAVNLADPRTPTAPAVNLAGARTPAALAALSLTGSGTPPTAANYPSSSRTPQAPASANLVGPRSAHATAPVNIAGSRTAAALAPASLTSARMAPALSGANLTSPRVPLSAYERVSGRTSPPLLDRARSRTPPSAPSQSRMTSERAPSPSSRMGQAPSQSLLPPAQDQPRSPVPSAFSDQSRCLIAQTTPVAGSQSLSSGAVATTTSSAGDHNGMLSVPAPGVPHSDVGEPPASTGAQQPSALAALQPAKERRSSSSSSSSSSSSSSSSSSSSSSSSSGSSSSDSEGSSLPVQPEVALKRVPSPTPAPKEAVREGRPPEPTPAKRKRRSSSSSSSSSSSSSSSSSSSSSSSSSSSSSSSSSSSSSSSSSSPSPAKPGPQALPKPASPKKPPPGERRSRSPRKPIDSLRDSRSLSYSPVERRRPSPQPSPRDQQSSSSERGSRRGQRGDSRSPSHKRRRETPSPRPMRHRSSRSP
UniProt Q15005, sequence (Q15005 whole entry, looked up): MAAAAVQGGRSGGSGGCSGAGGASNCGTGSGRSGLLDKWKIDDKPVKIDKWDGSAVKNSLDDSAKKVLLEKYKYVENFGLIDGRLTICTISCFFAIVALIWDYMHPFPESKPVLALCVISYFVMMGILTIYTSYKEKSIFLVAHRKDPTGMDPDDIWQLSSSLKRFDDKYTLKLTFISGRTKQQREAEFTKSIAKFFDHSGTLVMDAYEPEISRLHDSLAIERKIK
UniProt P84103, sequence (P84103 whole entry, looked up): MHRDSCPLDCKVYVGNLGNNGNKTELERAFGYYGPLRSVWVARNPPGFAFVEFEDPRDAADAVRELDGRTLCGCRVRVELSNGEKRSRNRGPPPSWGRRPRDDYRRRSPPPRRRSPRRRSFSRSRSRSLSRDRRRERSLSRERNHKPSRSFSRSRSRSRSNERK

The targets below were run with c1cn2cc(-c3ccc4cn[nH]c4c3)nc(Nc3ccc(N4CCOCC4)cc3)c2n1 [entospletinib] (assay: log2 fold change, soluble protein after heating vs DMSO (PISA); higher = thermal stabilisation; K562 cells, 10 uM, 30 min; active = over 0.2 and 3.5 SD of the protein, either way, in both replicates (recomputed)).
Summary of the method: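 Soluble protein was quantified by TMTpro 16plex LC-MS/MS after channel sums were equalised. It was obtained as the supernatant after 21,000xg for 90 min from pooled aliquots of K562 cells (2×10^6 cells/mL, 10 μM compound, 30 min) heated for 3 min across 48°C-58°C and extracted in PBS with 0.5% NP-40 at 4°C. Thermal stability values are relative to control samples and come from duplicates. They are given as log2 fold changes.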
TFRC (UniProt P02786) showed a log2 fold change of 0.022.
With SNX2 isoform 2 (UniProt O60749) the log2 fold change was -0.255.
STK25 (UniProt O00506) was tested, and the log2 fold change was -0.104.
SRSF3 (UniProt P84103) showed a log2 fold change of 0.153.
Target SRRM2 (UniProt Q9UQ35) has a log2 fold change of -0.048.
SMARCE1 (UniProt Q969G3) was tested, and the log2 fold change was -0.117.
In the case of STK38 (UniProt Q15208), the log2 fold change is reported as -0.033.
In the case of SPART (UniProt Q8N0X7), the log2 fold change is reported as -0.005.
THADA (UniProt Q6YHU6) showed a log2 fold change of 0.004.
Target SP100 isoform 4 (UniProt P23497) has a log2 fold change of 0.045.
For SMAD2 (UniProt Q15796), the log2 fold change was -0.013.
SLIRP (UniProt Q9GZT3) showed a log2 fold change of 0.134.
SLC6A6 (UniProt P31641) showed a log2 fold change of -0.067.
For SUPT5H (UniProt O00267), the log2 fold change was 0.031.
Target TIMM21 (UniProt Q9BVV7) has a log2 fold change of 0.017.
STARD7 (UniProt Q9NQZ5) gave a log2 fold change of -0.052.
SMARCAD1 isoform 2 (UniProt Q9H4L7) was tested, and the log2 fold change was -0.008.
SPECC1 (UniProt Q5M775) gave a log2 fold change of 0.085.
With SRI (UniProt P30626) the log2 fold change was 0.019.
SRSF9 (UniProt Q13242) showed a log2 fold change of 0.094.
Work on TANGO6 (UniProt Q9C0B7) yielded a log2 fold change of -0.089.
With SMC5 (UniProt Q8IY18) the log2 fold change was 0.016.
SLC38A7 (UniProt Q9NVC3) showed a log2 fold change of 0.004.
STK11IP (UniProt Q8N1F8) was tested, and the log2 fold change was 0.036.
Target TLK1 (UniProt Q9UKI8) has a log2 fold change of 0.001.
For STAM2 (UniProt O75886), the log2 fold change was 0.052.
SPCS2 (UniProt Q15005) showed a log2 fold change of -0.145.
ST6GAL1 (UniProt P15907) gave a log2 fold change of 0.098.
With SRSF11 (UniProt Q05519) the log2 fold change was 0.
SRPRB (UniProt Q9Y5M8) showed a log2 fold change of -0.052.
In the case of TBC1D15 isoform 3 (UniProt Q8TC07), the log2 fold change is reported as 0.007.
SYK (UniProt P43405) showed a log2 fold change of 0.015.
TK1 (UniProt P04183) gave a log2 fold change of -0.012.
For TEX264 (UniProt Q9Y6I9), the log2 fold change was 0.601 (active).
STK38L (UniProt Q9Y2H1) showed a log2 fold change of 0.083.
